Screening results: PubChem BioAssay, Sanford-Burnham Center for Chemical Genomics
Shown are actives, neighbours in structure and some others; about 31% of the full set was active somewhere.
PLAP activator: human PLAP activation; AID 696; P05187; actives 1.2% (n = 96,000); activation fold at 20 µM; purified PLAP enzyme, luminescent substrate read-out; active compounds read high; in the data active = activation fold above about 2
Target sequence (P05187 whole entry, looked up): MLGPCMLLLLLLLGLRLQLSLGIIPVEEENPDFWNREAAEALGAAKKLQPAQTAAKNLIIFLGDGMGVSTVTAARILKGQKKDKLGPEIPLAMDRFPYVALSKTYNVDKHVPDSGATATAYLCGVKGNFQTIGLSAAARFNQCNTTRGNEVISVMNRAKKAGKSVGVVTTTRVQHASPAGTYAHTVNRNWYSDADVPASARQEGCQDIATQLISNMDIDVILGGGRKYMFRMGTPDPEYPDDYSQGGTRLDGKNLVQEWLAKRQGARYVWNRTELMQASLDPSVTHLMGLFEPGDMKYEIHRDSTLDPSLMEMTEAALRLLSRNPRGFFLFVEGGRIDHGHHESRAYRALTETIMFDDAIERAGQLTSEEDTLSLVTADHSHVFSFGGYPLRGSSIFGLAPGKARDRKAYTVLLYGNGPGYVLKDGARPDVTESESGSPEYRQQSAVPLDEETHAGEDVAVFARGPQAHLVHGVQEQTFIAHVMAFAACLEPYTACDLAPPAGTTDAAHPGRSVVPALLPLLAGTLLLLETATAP
CYP2C19 inhib: inhibitors of human CYP2C19. CYP2C19 Supersomes, luciferin-H EGE luminescence, 30 min. inhibition, % at 5 µM. actives 21% (n = 96,000). AID 778. P33261;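 active = CYP2C19 inhibition above a set limit at 5 µM in the primary screen, cut at about 50% in these data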
CYP2C19 activ: increases human CYP2C19 enzyme activity; P33261; recombinant CYP2C19, luciferin-H EGE luminescence; active compounds read high; 0 = fully inhibited enzyme, 1 = untreated enzyme; activation factor at 5 µM; 96,000 tested, under 10 active; AID 1025;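 active = activation factor of at least 2 at 5 µM in the primary screen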
CYP2C9 activ: activators of human CYP2C9 | P11712 | recombinant CYP2C9, luciferin-H conversion, luminescence; active compounds read high; factor 1 = untreated enzyme, 0 = blocked | activation factor at 5 µM | actives 1.4% (n = 96,000);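 active = activation factor of 2 or more for CYP2C9 at a 5 µM dose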
CYP2C9 inhib: blocks human cytochrome P450 2C9 | P11712 | CYP2C9 Supersomes, luciferin-H conversion, luminescence | inhibition, % at 5 µM | actives 20% (n = 96,000);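 active = blocking of liver enzyme CYP2C9 beyond about 50% at 5 µM, limit read from the data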
Of the large screens only hits and unclear results are named; the others gave an inactive call.

CCCCNC(=O)c1ccc(CS(=O)(=O)c2cccc(C(F)(F)F)c2)o1	CYP2C19 inhib 71
O=C(NCc1ccc2c(c1)OCO2)c1cccc(Cl)c1	CYP2C19 inhib 98.5
CC1CN(C(=O)C(C)Sc2nc3ccccc3s2)CC(C)O1 (stereo not given)	CYP2C19 inhib 94
CCCCCC(=O)Nc1cc2[nH]c(=O)cc(COC)c2cc1C	none
CCN(c1ccccc1)S(=O)(=O)c1ccc(F)c(C(=O)O)c1	none
CCOC(=O)c1c(N2C(=O)C=CC2=O)sc(C)c1C	none
O=C(CN1CCC(NC(=O)Cc2ccccc2)CC1)Nc1cccc2ccccc12	none
Cc1c2c([n+]3n1CCC3)CC(C)(C)CC2=O	none
CCOC(=O)c1cc2cc(CC(=O)c3ccc(OCC)cc3O)ccc2o1	CYP2C19 inhib 69, CYP2C9 inhib 54
CCOC(=O)C(NCc1ccco1)(NC(=O)c1ccccc1)C(F)(F)F (stereo not given)	CYP2C19 inhib 75.9
CCn1c(-c2ccccc2Cl)nn(CC(=O)Nc2ccc(OC)cc2)c1=S	CYP2C19 inhib 56, CYP2C9 inhib 60
O=C(NCc1ccc2c(c1)OCO2)C1CCCN(S(=O)(=O)c2cccc3cccnc23)C1 (stereo not given)	none
O=C(CCn1c(=O)c2sccc2n(CC(=O)OCc2ccccc2)c1=O)NCc1ccco1	CYP2C9 inhib 58
CS(=O)(=O)N(CCc1ccccc1)CC(=O)NCc1ccc2c(c1)OCO2	none
COc1cc(S(=O)(=O)Nc2ccccn2)ccc1F	CYP2C9 activ 2.1
CC(Sc1nnc2c(n1)C1(C)CCC2C1(C)C)C(=O)Nc1ccccc1 (stereo not given)	none
O=C(CSc1ccc2nnc(-c3ccc(F)cc3)n2n1)NCC1CCCO1 (stereo not given)	none
COC(=O)C1=C(C)OC(N)=C(C#N)C1c1ccccc1F (stereo not given)	CYP2C19 inhib 64
Cc1c(C#N)c2ccccc2n1CC(=O)NC(C)c1ccccc1 (stereo not given)	CYP2C19 inhib 87, CYP2C9 inhib 59
Cc1[nH]nc2c1C(c1cccc(OC(=O)N3CCOCC3)c1)C(C#N)=C(N)O2 (stereo not given)	none
CC1(C)NC(=O)N(CC(=O)OCC(=O)Nc2cccc(F)c2)C1=O	none
COc1cc(C(=O)Oc2cccc(Nc3ncnc4ccccc34)c2)cc(OC)c1OC	CYP2C9 inhib 63
C=CCn1cc(C(=O)NCc2ccco2)c(=O)c2cc(S(=O)(=O)N3CCCCCC3)ccc21	CYP2C9 inhib 89
Cn1c(CC2C(=O)Nc3ccc(Br)cc32)nc2ccccc2c1=O (stereo not given)	CYP2C9 inhib 82
COc1ccc(S(=O)(=O)N2CCN(C(=O)COc3ccc4c(C)cc(=O)oc4c3)CC2)cc1	none
CCC(C)(C(=O)NC1CCCCC1)N(C(=O)C1CCC(=O)N1)c1ccccc1 (stereo not given)	none
Cc1cc(S(=O)(=O)N2CCN=C2c2ccccc2)ccc1F	CYP2C19 inhib 95, CYP2C9 inhib 65
CCOC(=O)c1c(C)n(C)c2c(C)cc(O)c(OC(C)=O)c12	none
O=C(Cn1cccc1)Nc1ccc(OC(F)(F)F)cc1	CYP2C19 inhib 51.4
CC1CCN(S(=O)(=O)c2ccc(Br)s2)CC1	CYP2C19 inhib 95
c1ccc(CNn2nnnc2-c2ccccc2)cc1	CYP2C19 inhib 68
Cc1ccc(Cl)cc1N1CCN(S(=O)(=O)c2cccc(S(=O)(=O)N3CCCC3)c2)CC1	CYP2C19 inhib 64, CYP2C9 inhib 87
COc1ccc(C)cc1S(=O)(=O)N1CCN(c2cccc(C(F)(F)F)c2)CC1	CYP2C19 inhib 97.8
O=C(CCCn1c(=O)[nH]c2ccsc2c1=O)N1CCCCC1	none
O=C(Nc1cccc(F)c1)c1cccnc1N1CCOCC1	none
COc1ccc2[nH]c(=O)c(CN(C3CCCCC3)C(c3nnnn3Cc3ccco3)C(C)C)cc2c1 (stereo not given)	CYP2C19 inhib 60, CYP2C9 inhib 95
Cc1cc(C(F)(F)F)c(C#N)c(N2CCOCC2)n1	none
COc1ccc(N(CC(=O)NCc2ccccc2OC)S(=O)(=O)c2c(C)nn(C)c2C)cc1	CYP2C19 inhib 66.1, CYP2C9 inhib 93.5
CC(NC(=O)Cn1c(=O)oc2cc(S(=O)(=O)N3CCCC3)ccc21)c1ccccc1 (stereo not given)	CYP2C9 inhib 90
CCN(CC)S(=O)(=O)c1ccc(S(=O)(=O)N2CCCC2C(=O)O)cc1 (stereo not given)	none
Cc1cc2ccccc2c(=O)n1CC(=O)N(C)c1ccc(F)cc1	CYP2C19 inhib 60.3
CSc1nnnn1-c1ccc(C(=O)OCC(=O)N2CCOCC2)cc1	none
CCOc1ccc(NC(=O)c2ccccc2OCC(=O)c2ccccc2)cc1	CYP2C19 inhib 61.3, CYP2C9 inhib 88.1
C=CCSc1nnc(-c2nnc(SCC=C)n2-c2ccccc2)n1-c1ccccc1	none
COc1ccc2c(c1)CC/C(=C\c1ccc(OC)c(Cn3cccn3)c1)C2=O	CYP2C19 inhib 97.4, CYP2C9 inhib 91.0
CC1=C(C(=O)Nc2ccccn2)C(c2cccnc2)n2nnnc2N1 (stereo not given)	none
Cc1nc2ncnn2c(C)c1CCC(=O)Oc1ccccc1	none
CC1CCN(CC(=O)Nc2sc3c(c2C#N)CCC3)CC1	CYP2C9 inhib 56
COc1ccc(CN2C(=O)c3ccccc3C2C(=O)NCc2cccnc2)c(OC)c1 (stereo not given)	none
C/C(Cl)=C\Cn1c(N2CCCCCC2)nc2c1c(=O)n(C)c(=O)n2C	CYP2C9 inhib 85.1
CCCN(CCC(=O)Nc1cc(OC)cc(OC)c1)CC1CC1	none
O=C1CC(=O)C(n2cncn2)C(c2ccc(Cl)cc2)C1 (stereo not given)	none
Cc1ccc(S(=O)(=O)N(C)CCCC(=O)Nc2ccncc2)cc1	CYP2C19 inhib 98.6, CYP2C9 inhib 96.5
COC(=O)c1cc2ccsc2n1CC(=O)N(C)C1CCCCC1	none
COc1ccc(N2CCN(S(=O)(=O)c3ccc(Br)s3)CC2)cc1	none
CCOC(=O)CNC(=O)C1CCCN(c2ncccn2)C1 (stereo not given)	none
O=C(c1ccc(F)cc1)N1CCCCC(Sc2nnnn2-c2ccccc2)C1=O (stereo not given)	CYP2C19 inhib 72.7, CYP2C9 inhib 73.8
CCOC(=O)C1=C(O)c2ccccc2C(=O)/C1=C\c1ccc(CC)cc1	CYP2C19 inhib 89, CYP2C9 inhib 97
CC(=O)Oc1oc(-c2ccccc2)nc1C=Nc1ccccc1	none
O=C(c1ccc(Cl)s1)N1CCN(c2nc3ccccc3s2)CC1	none
O=c1nc(-c2ccccc2)cn[nH]1	none
C=CCNc1oc(-c2ccc(OC)cc2)nc1C#N	none
CCN(CC)CCCN1C(=O)c2oc3ccccc3c(=O)c2C1c1cccc(OC)c1OC (stereo not given)	none
COC(=O)C1CSc2[nH]c(=O)sc2C1c1ccc(OC)c(OC)c1 (stereo not given)	none
Cc1ccc(S(=O)(=O)N2CCN(c3nc4ccccc4nc3-n3nc(C)cc3C)CC2)cc1	none
